# Screens from PubChem.
# In the library only some 27% were active in any assay of this set; here they are far more common.
# CYP2C19 act = activators of human cytochrome P450 2C19 | recombinant CYP2C19, luciferin-H EGE luminescence; stronger effect = higher value; 0 = fully inhibited enzyme, 1 = untreated enzyme | 96,000 tested, under 10 active | activation factor at 5 µM | P33261 | AID 1025;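 active = activation factor of at least 2 at 5 µM in the primary screen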;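 also: 0 = wells with 2.5 mM tranylcypromine and 1 = vehicle-only wells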
# CYP2C19 inhib = blocks human cytochrome P450 2C19 | CYP2C19 Supersomes, luciferin-H EGE luminescence, 30 min | P33261 | 21% of 96,000 active | AID 778 | inhibition, % at 5 µM;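 active = CYP2C19 inhibition above a set limit at 5 µM in the primary screen, cut at about 50% in these data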;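 also: plate controls were negative control wells for no effect and 2.5 mM tranylcypromine positive control for full effect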
# CYP2C9 inh = inhibitors of human CYP2C9 | CYP2C9 Supersomes, luciferin-H conversion, luminescence | AID 777 | inhibition, % at 5 µM | 20% of 96,000 active;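 active = blocking of liver enzyme CYP2C9 beyond about 50% at 5 µM, limit read from the data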
# Cav32 inh = blocks human Cav3.2 T-type calcium channel; O95180; Cav3.2-expressing cells, Fluo-4 calcium fluorescence FDSS; stronger effect = lower value; B-score at 10 µM; 4% of 100,000 active; AID 449739;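 active = single-dose well whose peak fluorescence ratio is a statistical outlier from its plate by either plate-standardised score or position-corrected B-score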
# CYP2C9 act = increases human cytochrome P450 2C9 activity; P11712; recombinant CYP2C9, luciferin-H conversion, luminescence; stronger effect = higher value; factor 1 = untreated enzyme, 0 = blocked; activation factor at 5 µM; 1.4% of 96,000 active; AID 1024;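 active = activation factor of 2 or more for CYP2C9 at a 5 µM dose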;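 also: 0 = sulfaphenazole-blocked wells and 1 = vehicle-only wells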
# * hit, by the source's call; . = no result shown.
SMILES,CYP2C19 act,CYP2C19 inhib,CYP2C9 inh,Cav32 inh,CYP2C9 act
CCOC(=O)c1c(C)c(C(=O)NC(C)COC)c(C)n1CC (centres undefined),0.9,5,0,0.46,1
Nc1nonc1C(=O)NCCNCc1ccccc1,1,-4,-10,0.24,1.1
O=c1cc(Nc2ccc3c(c2)OCCO3)[nH]c(=O)n1Cc1ccc(F)cc1,.,.,.,-3.9*,.
COc1ccc(C(=O)Nc2ccc(S(=O)(=O)N3CCCCC3)cc2)cc1OC,1.1,-9,16,-0.1,0.8
COc1ccc(OC)c(N/C(=N\c2nc(C)cc(C)n2)NC(=O)c2ccco2)c1,0.8,18,56*,.,0.4
O=c1[nH]ncn2cccc12,1.1,-6,-13,0.2,1.1
O=S(=O)(NCCc1csc(-c2cccnc2)n1)c1ccc(Cl)s1,0.2,80*,83*,0.53,0.2
CC(C)C(c1nnnn1C1CCCCC1)N1CCc2ccccc21 (centres undefined),1,0,-8,-1,1.1
Cc1cc(C)c(S(=O)(=O)Nc2cccc3nsnc23)c(C)c1,0.5,49,83*,.,0.2
CC(=O)c1c(C)[nH]c(C(=O)CSc2nnc(C3CCCCC3)n2N)c1C,1,-4,4,0.069,1
CCc1cccc(CC)c1NC(=O)C1CC(=O)N(c2ccc3c(c2)OCCO3)C1 (centres undefined),0.3,74*,89*,-1.1,0.1
COC(=O)NCCOc1nc(N(C)C)nc(N(C)C)n1,1,0,-2,-0.09,1
O=C(Nc1ccc(S(=O)(=O)Nc2nccs2)cc1)c1cc(-c2ccccc2Cl)nc2ccccc12,0.8,18,52*,.,0.5
CCCNS(=O)(=O)c1ccc(CCC(=O)N2CCC(C)CC2)cc1,0.2,82*,52*,-0.0068,0.5
COc1cc2c(c(OC)c1CC=C(C)C)C[C@H](c1ccc(O)cc1O)CO2,.,.,.,-0.45,.
O=C(CSc1nc2c(c(=O)n1-c1ccc(Cl)cc1)SCC2)NCc1ccco1,0.7,29,23,.,0.8
Cc1ccc(Cl)cc1NC1=C/C(=N\S(=O)(=O)c2cccs2)c2ccccc2C1=O,0.3,66*,92*,.,0.1
COc1ccc(NC(=O)CN2c3cccc4cccc(c34)S2(=O)=O)cc1,0.8,18,-184,-0.049,2.8*
CC(C)=CC(=O)Nc1nnc(C(C)C)s1,1,0,4,-1.3,1
COc1ccc2c(c1OC)C(=O)N(c1cccc(C)c1)C2=O,0.8,20,-211,-0.017,3.1*
COCCN(C(=O)COc1ccc(Cl)cc1)c1nnc(-c2cccnc2)s1,.,.,.,-0.41,.
CCCc1nn2c(=O)c(C(c3cccc(Cl)c3)c3c(O)nc4sc(CCC)nn4c3=O)c(O)nc2s1,1,4,12,0.13,0.9
COc1ccc(C(=O)C(OC(=O)c2ccc(C)c(NC(C)=O)c2)c2ccccc2)cc1 (centres undefined),0.6,41,62*,-1.2,0.4
O=C(NC1CCCCC1)N1CCCc2ccccc21,0.5,53*,14,-0.23,0.9
Cc1ccc(CNC(=O)C2CC(c3ccccc3F)=NO2)cc1 (centres undefined),.,.,.,-2.1,.
SMILES,CYP2C19 act,CYP2C19 inhib,CYP2C9 inh,Cav32 inh,CYP2C9 act
O=C(Oc1cccc(NC(=O)c2ccco2)c1)c1cccc(S(=O)(=O)N2CCCCC2)c1,1.2,-17,4,-1.5,1
O=C(c1cc2n(n1)C(C(F)(F)F)CC(c1ccc(F)cc1)N2)N1CCCC1 (centres undefined),1,5,23,0.25,0.8
CC(C)C(=O)N1CCN(c2c(Cl)cccc2[N+](=O)[O-])CC1,0.6,39,21,-1.3,0.8
CN1CCCN(Cc2ccc(Cl)cc2Cl)CC1,0.9,14,9,-0.23,0.9
O=C(COC(=O)c1n[nH]c2ccccc12)NC(=O)NC12CC3CC(CC(C3)C1)C2,0.9,8,-1,0.034,1
CCOC(=O)c1nnc2c(Br)c(-c3ccccc3)nn2c1C,.,.,.,-1.9,.
Cc1c(C(=O)NCc2cccnc2)sc2ncn(CC(=O)N3CCCCC3C)c(=O)c12 (centres undefined),0.9,11,21,0.13,0.8
O=C(C(Cc1ccc(Cl)cc1)NS(=O)(=O)c1ccccc1)N1CC[C@@]2(O)CCCC[C@H]2C1 (some centres undefined),0.3,70*,88*,-1.6,0.1
O=C(Nc1cc(Sc2nc3ccccc3s2)cc([N+](=O)[O-])c1)c1ccccc1F,0.6,36,71*,-1.3,0.3
COc1ccccc1NC(=O)CC1C(=O)NCCN1C(=O)Nc1ccccc1 (centres undefined),0.9,6,11,0.3,0.9
Cc1ccc(S(=O)(=O)CNC(=S)c2ccc3ccccc3c2)cc1,0.4,60*,60*,-0.39,0.4
CC[C@H]1CC2CN3CCc4c([nH]c5c([C@H]6C[C@H]7[C@H](CC)CN(C)[C@@H](Cc8c6[nH]c6ccccc86)[C@H]7C(=O)OC)c(OC)ccc45)C(C(=O)OC)(C2)C13,.,.,.,-3.8*,.
COc1ccc(C2C(C#N)=C(/N=C/N3CCN(C)CC3)OC3=C2C(=O)CC(C)(C)C3)cc1 (centres undefined),0.5,51*,53*,0.07,0.5
COc1ccc2c(c1)C1NC(=S)N[C@@](C)(O2)C1C(=O)Nc1ccccc1 (some centres undefined),1.1,-14,-10,-1.2,1.1
Cc1cccc(C)c1NC(=O)CSc1nnnn1C,1.1,-13,-16,0.32,1.2
c1ccc(CN2CCN(C(c3ccccc3)c3nnnn3Cc3ccccc3)CC2)cc1 (centres undefined),.,.,.,-0.29,.
O=S(=O)(c1ccccc1)c1nc(-c2cccs2)oc1NCCCn1ccnc1,0,98*,92*,-1.4,0.1
O=C(NCc1ccco1)c1csc2c1CCCCC2,0.6,43,-317,0.11,4.2*
Fc1ccc(OCc2nnc(SCCN3CCOCC3)o2)cc1,.,.,.,0.54,.
C=CCNC(=S)NNC(=O)C(CCCC)CC(C)(C)O (centres undefined),.,.,.,0.52,.
COCCCNc1ncnc2nc[nH]c12,1.1,-6,-3,.,1
O=c1c2ccccc2nc(-c2ccccc2)n1CCCN1CCOCC1,1.1,-14,-22,-0.003,1.2
O=C(CSc1nc2ccccc2s1)Nn1cnnc1,0.2,76*,96*,-0.26,0
Cc1nn(-c2ccccc2)c(Cl)c1/C=N/NC(=O)c1ccco1,1,-4,-4,1.7,1
Cc1ccccc1NC1=C(Cl)C(=O)OC1OC(C)C (centres undefined),0,96*,30,0.23,0.7
NC(=O)c1cccnc1Oc1cccc(Cl)c1,0.9,9,6,0.27,0.9
O=C(N1CCN(c2ccccn2)CC1)N1c2ccccc2Sc2ccccc21,0.1,90*,88*,.,0.1
CCOc1ccc2c(c1)-c1c(ssc1=S)C(C)(C)N2,0.3,72*,72*,-2.4,0.3
Cc1cc(C2C(=O)C(C(=O)c3ccc(Cl)cc3)C(=O)CC2(C)C)on1 (centres undefined),1.1,-12,39,1.3,0.6
